Consider 197 variants from a collection of fitness landscapes (doi:10.1126/science.1257360).

In all, about 140,000 sequences were measured (“enrichment ratio after two sorts for PhoP signalling”: median about 0, highest 2% from about 11 on). This excerpt belongs to a sample that is enriched for the highest values. Bounds are passed on as bounds.

First the molecules themselves.
B1: PhoQ; a variant is named by its letters at X, in order, P23837 (parent)
chain: MKKLLRLFFPLSLRVRFLLATAAVVLVLSLAYGMVALIGYSVSFDKTTFRLLRGESNLFYTLAKWENNKLHVELPENIDKQSPTMTLIYDENGQLLWAQRDVPWLMKMIQPDWLKSNGFHEIEADVNDTSLLLSGDHSIQQQLQEVREDDDDAEMTHSVAVNVYPATSRMPKLTIVVVDTIPVELKSSYMVWSWFIYVLSANLLLVIPLLWVAAWWSLRPIEALAKEVRELEEHNRELLNPATTRELTSLVRNLNRLLKSERERYDKYRTTLTDLTHSLKTPLXXLQXXLRSLRSEKMSVSDAEPVMLEQISRISQQIGYYLHRASMRGGTLLSRELHPVAPLLDNLTSALNKVYQRKGVNISLDISPEISFVGEQNDFVEVMGNVLDNACKYCLEFVEISARQTDEHLYIVVEDDGPGIPLSKREVIFDRGQRVDTLRPGQGVGLAVAREITEQYEGKIVAGESMLGGARMEVIFGRQHSAPKDE

In this assay the parent is B1. The experiment in a line: enrichment ratio after two sorts for PhoP signalling (ratio (wild type AVST 3.29)); higher = more functional. The conditions noted are these: with PhoP (E. coli).
Consider EVAW, for which the enrichment ratio was at most 0.25.
The same measure for DHDV: at most 0.25; for YAYW: at most 0.25; for ANRY: at most 0.25.
As for RTRT, the enrichment ratio was at most 0.25.
Turning to WPGL, the enrichment ratio is at most 0.25.
As for ASMN, the enrichment ratio was found to be 19.6.
In the case of ASVG, the enrichment ratio was 14.7.
As for ASMD, the enrichment ratio is at most 0.25.
The same measure for ASNL: 4.93; for ASQN: at most 0.25.
The result for ASMW reads 5.78; that for KSAF, at most 0.25.
The same measure for ASAF: 15.1; for ASVC: 5.25.
For the variant AHAF, the enrichment ratio was at most 0.25.
Take ASMG: the enrichment ratio came out at 17.6.
The result for KSVG reads at most 0.25; that for VSHV, at most 0.25; that for ELII, at most 0.25.
Take DHGN: the enrichment ratio was at most 0.25.
NHFI: the enrichment ratio is at most 0.25.
For QTFL, the enrichment ratio worked out at 1.72.
In the case of YDLL, the enrichment ratio was at most 0.25.
As to QRFQ, the enrichment ratio is at most 0.25.
For EHKV, the enrichment ratio is at most 0.25.
Turning to LCMI, the enrichment ratio is at most 0.25.
On to IHER, for which the enrichment ratio was at most 0.25.
The same measure for LAPE: at most 0.25.
Regarding VIMD, the enrichment ratio was at most 0.25.
On to ASVM, for which the enrichment ratio was 12.1.
Turning to ASVI, the enrichment ratio was determined as 5.75.
Turning to KSMK, the enrichment ratio was at most 0.25.
Consider VRSI, for which the enrichment ratio is at most 0.25.
With ASVP, the enrichment ratio was at most 0.25.
Turning to ASMA, the enrichment ratio was found to be 2.9.
The result for AMTG reads 2.78.
The result for AITG reads 11.5; that for ASSI, 15.8.
With VHTG, the enrichment ratio is at most 0.25.
As to ASRK, the enrichment ratio is at most 0.25.
With ASMK, the enrichment ratio came out at 17.
For YVIL, the enrichment ratio was at most 0.25.
The result for LYCG reads at most 0.25; that for RRIS, at most 0.25.
On to NHAY, for which the enrichment ratio is at most 0.25.
Regarding QIHN, the enrichment ratio was at most 0.25.
Consider YWDR, for which the enrichment ratio is at most 0.25.
As for YHEQ, the enrichment ratio was at most 0.25.
IKMW: the enrichment ratio was at most 0.25.
In the case of ASVE, the enrichment ratio was determined as 21.7.
The same measure for ASMI: 13.5; for ASIG: 12; for ASMV: 7.76.
Turning to ASMS, the enrichment ratio was 5.31.
Regarding KSVE, the enrichment ratio was at most 0.25.
Turning to ASWG, the enrichment ratio was at most 0.25.
Consider ASEG, for which the enrichment ratio is at most 0.25.
Turning to ASHE, the enrichment ratio was at most 0.25.
Regarding ASTG, the enrichment ratio is 14.7.
In the case of PNRW, the enrichment ratio is at most 0.25.
As to LAVR, the enrichment ratio is at most 0.25.
Regarding IMSG, the enrichment ratio is at most 0.25.
The result for RHEW reads at most 0.25.
The same measure for QSKD: at most 0.25; for VADS: at most 0.25; for DWYQ: at most 0.25.
On to YRSW, for which the enrichment ratio is at most 0.25.
Regarding MFAS, the enrichment ratio is at most 0.25.
VCAS: the enrichment ratio was at most 0.25.
The same measure for MKAS: at most 0.25; for MAAS: 1.31; for DMAS: at most 0.25.
The same measure for YTAS: at most 0.25.
With MMAS, the enrichment ratio is 15.4.
With MTAS, the enrichment ratio was found to be 12.
Consider MCAS, for which the enrichment ratio worked out at 14.
Turning to KMAS, the enrichment ratio is at most 0.25.
ICAS: the enrichment ratio was at most 0.25.
In the case of TMAS, the enrichment ratio came out at 15.
As to NQNV, the enrichment ratio was at most 0.25.
NTIL: the enrichment ratio is at most 0.25.
As for MCAI, the enrichment ratio worked out at 8.95.
GQFV: the enrichment ratio is at most 0.25.
As to PTRG, the enrichment ratio is at most 0.25.
Turning to IQLY, the enrichment ratio is at most 0.25.
As for QVYW, the enrichment ratio is at most 0.25.
The same measure for GCPS: at most 0.25.
Take FSMN: the enrichment ratio amounted to 1.56.
For the variant RGMN, the enrichment ratio is at most 0.25.
For GGMN, the enrichment ratio is at most 0.25.
As to TSMN, the enrichment ratio came to 12.3.
For THMN, the enrichment ratio was 12.7.
On to KSMN, for which the enrichment ratio is at most 0.25.
As for TGMN, the enrichment ratio came out at 34.8.
NHMN: the enrichment ratio was at most 0.25.
On to SHMN, for which the enrichment ratio was at most 0.25.
As for RHML, the enrichment ratio was at most 0.25.
On to RVMN, for which the enrichment ratio was at most 0.25.
Turning to GNFW, the enrichment ratio was at most 0.25.
For LDMA, the enrichment ratio is at most 0.25.
Consider ESWV, for which the enrichment ratio is at most 0.25.
The same measure for KCLD: at most 0.25; for RANI: at most 0.25.
As to GSIV, the enrichment ratio worked out at 8.6.
The same measure for GSMV: 17.2; for GSCS: 5.76; for GSCL: 21.5.
Take GSCV: the enrichment ratio is 16.6.
As for GSCA, the enrichment ratio was 0.424.
In the case of GSCI, the enrichment ratio turned out to be 10.8.
For GSWV, the enrichment ratio is at most 0.25.
Take GSMW: the enrichment ratio was at most 0.25.
The same measure for FTHE: at most 0.25; for HIYR: at most 0.25; for AWLF: at most 0.25.
For the variant YRSQ, the enrichment ratio was at most 0.25.
Regarding HSMV, the enrichment ratio amounted to 17.
The result for HSWV reads at most 0.25.
With HSMH, the enrichment ratio was at most 0.25.
The result for HSMI reads 17.4; that for HSMW, at most 0.25; that for HSMG, 1.29.
The result for WYLH reads at most 0.25.
Regarding TLFF, the enrichment ratio was at most 0.25.
Take AINV: the enrichment ratio is at most 0.25.
SNRK: the enrichment ratio is at most 0.25.
As for QKYP, the enrichment ratio is at most 0.25.
Regarding IVDD, the enrichment ratio was at most 0.25.
Consider VLPC, for which the enrichment ratio is at most 0.25.
In the case of HDDH, the enrichment ratio is at most 0.25.
The same measure for WDDD: at most 0.25; for KQSC: at most 0.25; for TLSC: 8.65.
The same measure for SRSC: at most 0.25.
The same measure for CMSC: 39.5; for SDSC: 2.35.
In the case of MMSC, the enrichment ratio was at most 0.25.
In the case of SQSC, the enrichment ratio is 11.7.
Consider STSC, for which the enrichment ratio is 11.6.
Regarding YTSC, the enrichment ratio is at most 0.25.
For the variant FVKG, the enrichment ratio was at most 0.25.
For PVCQ, the enrichment ratio is at most 0.25.
On to MPMY, for which the enrichment ratio was at most 0.25.
The result for HPTD reads at most 0.25; that for MFHP, at most 0.25; that for IYSH, at most 0.25.
Take TGNT: the enrichment ratio was 15.8.
Regarding GGNT, the enrichment ratio was at most 0.25.
In the case of TGNY, the enrichment ratio was 16.9.
Turning to RGNT, the enrichment ratio was at most 0.25.
As to GGNY, the enrichment ratio was at most 0.25.
The result for RGNY reads at most 0.25; that for GGAT, at most 0.25.
The result for TGAT reads 18.1; that for AKAH, 4.55; that for TGAH, 9.14.
As for RGAT, the enrichment ratio is at most 0.25.
The same measure for AGAH: 11.2; for IMPT: at most 0.25.
For the variant STPE, the enrichment ratio is at most 0.25.
Turning to SDDK, the enrichment ratio was at most 0.25.
The result for DTVG reads at most 0.25; that for MNVA, at most 0.25; that for LNLH, at most 0.25.
Regarding MLMR, the enrichment ratio is at most 0.25.
For the variant CQVY, the enrichment ratio worked out at 5.8.
In the case of AGKR, the enrichment ratio was at most 0.25.
For the variant AGDT, the enrichment ratio is at most 0.25.
The same measure for AGAT: 11.3; for CQNY: 12.1.
The result for CQWS reads at most 0.25; that for IKGI, at most 0.25.
Take DLMM: the enrichment ratio is at most 0.25.
Consider RFVW, for which the enrichment ratio is at most 0.25.
Turning to QQLG, the enrichment ratio was found to be 2.01.
For the variant YTCS, the enrichment ratio was at most 0.25.
Regarding ITCT, the enrichment ratio was at most 0.25.
Consider TTCV, for which the enrichment ratio was found to be 17.3.
Turning to ITCS, the enrichment ratio is at most 0.25.
The same measure for TTCG: 30.3; for TTCS: 18.7; for LTCG: at most 0.25.
The result for ITCV reads at most 0.25.
The same measure for YTCG: at most 0.25; for YTCV: at most 0.25; for YTCT: at most 0.25.
In the case of TTCT, the enrichment ratio was 12.8.
Consider ATPS, for which the enrichment ratio is at most 0.25.
Consider KDFS, for which the enrichment ratio is at most 0.25.
For PMMQ, the enrichment ratio is at most 0.25.
Turning to YYTW, the enrichment ratio is at most 0.25.
As to RVTP, the enrichment ratio is at most 0.25.
Turning to FDKV, the enrichment ratio was at most 0.25.
In the case of TTCK, the enrichment ratio was 5.62.
In the case of TTCE, the enrichment ratio stood at 8.85.
As to TTCI, the enrichment ratio was found to be 15.8.
